# rCAG RNA binder – r(CAG) repeat RNA binding; AID 651821; inhibition, % at 3 µM; TO-PRO-1 dye displacement fluorescence; 370,000 compounds, 1.3% hits;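 active = inhibition above the plate cutoff, the mean of all test compounds on that plate plus 3 SD, cut at about 35% in these data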;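 also: 0% = DMSO alone and 100% = 100 µM mitoxantrone as full dye displacement; higher means more dye released from RNA so lower well fluorescence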
# APOBEC3A inh – blocks human APOBEC3A ssDNA deamination. P31941. recombinant A3A, FAM/TAMRA ssDNA deamination fluorescence. inhibition, % at 20 µM. 330,000 compounds, 0.41% hits. AID 493011;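 active = at least 40% inhibition at 20 µM here, with at most 30% in a related deaminase screen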;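 also: plate controls were A3A with DMSO for no effect and wells lacking A3A enzyme for full effect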
# Target sequence (P31941 whole entry, looked up): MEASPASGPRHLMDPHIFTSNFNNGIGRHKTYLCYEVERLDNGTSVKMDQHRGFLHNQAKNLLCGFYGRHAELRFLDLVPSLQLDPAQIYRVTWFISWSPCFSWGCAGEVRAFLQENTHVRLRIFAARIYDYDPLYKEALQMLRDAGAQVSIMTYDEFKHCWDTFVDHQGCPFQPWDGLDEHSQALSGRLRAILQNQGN
# APOBEC3G inh – inhibitors of human APOBEC3G DNA deaminase. Q9HC16. recombinant A3G, ssDNA deamination FAM/TAMRA fluorescence. inhibition, % at 20 µM. 330,000 compounds, 0.28% hits;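 active = inhibition of at least 40% at 20 µM, with no more than 30% in the related APOBEC3A deaminase screen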;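 also: plate controls were DMSO wells with A3G for no effect and wells lacking A3G enzyme for full effect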
# aDG glyco act – increases alpha dystroglycan glycosylation; Pro5-aDG cells, alpha-DG glycosylation AlphaScreen (IIH6); 0% Pro5, 100% B10-LARGE cell signal; AID 624168; 360,000 compounds, 0.22% hits; activation, % at 10 µM;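 active = activation of at least 8% versus controls, or a plate z-score of at least 8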;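 also: Pro5 are CHO cells carrying HIG-tagged alpha-DG that lacks glycosylation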
# ALR inh – blocks human ALR sulfhydryl oxidase activity | P55789 | purified ALR, DTT oxidation, H2O2 HRP-luminol luminescence | inhibition, % (concentration not given with the values) | 290,000 compounds, 3.8% hits | AID 485317;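 active = mean replicate inhibition above about 79%, with every replicate also reaching it, limit read from the data; inconclusive = only one of the two criteria met; inactive = mean below limit and not every replicate reaching it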
# Target sequence (P55789 whole entry, looked up): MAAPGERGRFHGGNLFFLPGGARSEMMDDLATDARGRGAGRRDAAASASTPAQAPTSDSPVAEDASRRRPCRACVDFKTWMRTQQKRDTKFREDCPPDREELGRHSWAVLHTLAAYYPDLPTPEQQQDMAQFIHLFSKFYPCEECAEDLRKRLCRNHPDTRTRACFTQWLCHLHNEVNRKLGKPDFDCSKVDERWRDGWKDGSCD
# PHOSPHO1 block – PHOSPHO1 (human) inhibition; Q8TCT1; recombinant PHOSPHO1, absorbance phosphatase assay; inhibition, % at 13.3 µM; 290,000 compounds, 1.1% hits; AID 1565; in the data active = inhibition above about 60%
# * = called active by the depositor; ? = inconclusive; nt = no result shown. A selection: hits, their analogues and other compounds. The true share with any hit is near 5.4%.
SMILES,rCAG RNA binder,APOBEC3A inh,APOBEC3G inh,aDG glyco act,ALR inh,PHOSPHO1 block
Cc1nnc(SCC(=O)c2ccccc2)n1Cc1ccccc1,-1,1,-11,0,85*,-4
CCOc1cc(OCC)cc(C(=O)N2CCC[C@@H]2C(=O)N2CCC[C@H]2C(=O)NCc2ccccc2)c1,-1,nt,nt,nt,nt,nt
CC(C)CCOC(=O)/C(=C/c1ccco1)NC(=O)/C=C/c1ccccc1,12,-6,-7,0,90*,30
S=c1[nH]nc(COc2ccccc2)n1Cc1ccccc1,2,1,9,0,49,8
COC(=O)C1CN(Cc2cn(Cc3ccc(F)cc3)nn2)CCS(=O)(=O)N1Cc1ccc(F)cc1 (configuration not stated),2,nt,nt,nt,nt,nt
COc1ccc2c(c1)CCCN2C(=O)C1CCCN(S(=O)(=O)c2ccc(C)c(C)c2)C1 (configuration not stated),5,nt,nt,nt,nt,nt
O=C(O)CN1C(=O)/C(=C\c2ccc(OC(=O)c3ccco3)cc2)SC1=S,25,3,0,0,nt,2
COC(=O)CCSCC(=O)Nc1ccc(C)c(S(=O)(=O)N2CCCCC2)c1,-4,5,1,0,99*,40
Cc1nc(N)sc1-c1csc(N(C)c2ccc(O)cc2)n1,19,1,-2,0,61,85*
C=CCOc1ccccc1CNc1ccc2[nH]c(=O)[nH]c2c1,-4,-4,-4,1,99*,19
COCCNc1c2c(nc3c(-c4ccccc4)c(C)nn13)CCCC2,-6,4,0,0,42,28
CCOc1ccc(-n2c(SCC(=O)Nc3ccc(S(=O)(=O)Nc4cc(C)nc(C)n4)cc3)nnc2-c2ccncc2)cc1,20,nt,nt,nt,nt,nt
CC(C)=NNc1nc(-c2ccccc2)cs1,10,-1,-2,0,97*,3
CCCn1ncc2c(Nc3ccc(C)c(C)c3)ncnc21,-1,4,-3,0,96*,6
COc1ccc(NC(=O)CSc2c(C)n[nH]c2C)cc1,-1,4,2,0,99*,22
CC(C)C[C@H](NC(=O)c1ccccn1)C(=O)N1CCC[C@H]1C(=O)NCc1ccccc1,-1,nt,nt,nt,nt,nt
O=C(NC(=S)NCCN1CCOCC1)c1ccc(F)cc1,-1,-5,-14,0,4,7
COc1ccc(N2CCN(CCNS(=O)(=O)c3cccs3)CC2)cc1,0,nt,nt,nt,nt,nt
Cc1cccc(NC(=O)CSc2nnc(-c3ccco3)c(-c3ccco3)n2)c1,42*,36,16,0,nt,32
O=C(CCCO)NNc1c2ccccc2nc2ccccc12,-5,-4,-9,0,99*,28
Nc1ncc(Br)cc1S(=O)(=O)NC1CCCCC1,1,-2,-2,0,0,72*
Cc1cccc(NC(=O)C2CCCN(c3nnc(-n4cccc4)s3)C2)c1C (configuration not stated),4,nt,nt,nt,nt,nt
COc1cc(/C=C2/C(=O)NN(c3ccc(Cl)cc3)C2=O)ccc1OC(=O)c1ccco1,76*,1,-4,0,52,16
CC(C)(C)OC(=O)N1CCN(C(=O)c2nc[nH]c2C(=O)N2CCN(C(=O)OC(C)(C)C)CC2)CC1,-7,0,-10,0,18,nt
COc1ccc(NC(=O)CSCC(=O)Nc2ccccc2N2CCCC2)cc1,-2,2,-1,0,99*,nt
SMILES,rCAG RNA binder,APOBEC3A inh,APOBEC3G inh,aDG glyco act,ALR inh,PHOSPHO1 block
CSc1nc2oc3c(c2c2nncn12)CC(C)(C)SC3,-2,-6,-8,0,13,78*
O=C(O)c1cccc2c1C(=O)c1ccc(-c3ccc(F)cc3OCc3ccccc3)cc1S2(=O)=O,nt,1,2,0,98*,nt
O=S(=O)(Nc1ccc(N2CCOCC2)cc1)c1ccc(Cl)s1,-3,-4,-4,0,98*,-9
Cc1ccccc1-c1cccc([C@@H]2C[C@H]3[C@H](CON3C)CN2Cc2cc(Cl)cc(Cl)c2)c1,1,nt,nt,0,nt,nt
O=C(CCc1ccccc1O)N/N=C/c1ccc(Sc2cccc3cccnc23)o1,9,-2,-5,1,8,98*
CC(C)C[C@H]1CN([C@@H](Cc2ccccc2)CN2CCC[C@H]2CN2C(=O)C(=O)NC[C@@H]2Cc2ccc(O)cc2)C(=O)C(=O)N1CC1CCCCCC1,11,nt,nt,0,nt,nt
O=C(/C=C/c1ccccc1)c1ccc2c(c1)OCCCCO2,-5,1,-4,0,20,31
CC(Sc1nc2ccccc2s1)C(=O)c1c(N)n(C)c(=O)n(C)c1=O (configuration not stated),0,-5,-19,4,99*,-42
COc1cc(O)cc2occ(-c3ccc(O)cc3)c(=O)c12,7,-6,-11,0,98*,32
